# Source: article PMC7862700, “An all-to-all approach to the identification of sequence-specific readers for epigenetic DNA modifications on cytosine”
# Tests used:
# Experiment in all cases: DAPPL (digital affinity profiling via proximity ligation, sequencing); 10 mM Tris-HCl pH 7.5, 50 mM NaCl, 1 mM DTT, 4% glycerol, room temperature, 30 min; GST-TFs on glutathione beads, 16-mer random dsDNA library, 0.1% formaldehyde crosslink after washing; high values mean tight binding
# [1] = target: T1, FEV (Homo sapiens, UniProt Q99581 1-238); conditions: protein: recombinant; tags: N-terminal GST; dsDNA, one strand shown
# T1 sequence: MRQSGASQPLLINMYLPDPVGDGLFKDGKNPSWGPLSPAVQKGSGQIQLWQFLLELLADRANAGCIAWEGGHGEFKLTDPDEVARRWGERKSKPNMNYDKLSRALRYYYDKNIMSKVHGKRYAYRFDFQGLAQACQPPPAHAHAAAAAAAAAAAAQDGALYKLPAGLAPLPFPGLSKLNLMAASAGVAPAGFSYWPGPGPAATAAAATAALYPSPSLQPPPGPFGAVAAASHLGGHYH
# How it was run: (§1)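 Human transcription factors were made in yeast as GST fusions, captured on glutathione beads and barcoded with DNA. With a tag-only sample included, the pool was incubated with 200 nmole of a random double-stranded 16-mer DNA library in Tris/NaCl/DTT/glycerol buffer at room temperature for 30 min, then crosslinked with 0.1% formaldehyde after washing, ligated by proximity, amplified and sequenced. For binding signal, each hexamer's read frequency for a factor is divided by its frequency for the tag-only sample.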
# [2] = target: ETV5 (Homo sapiens, UniProt P41161 1-510); conditions: protein: recombinant; tags: N-terminal GST; dsDNA, one strand shown
# ETV5, sequence (P41161 whole entry): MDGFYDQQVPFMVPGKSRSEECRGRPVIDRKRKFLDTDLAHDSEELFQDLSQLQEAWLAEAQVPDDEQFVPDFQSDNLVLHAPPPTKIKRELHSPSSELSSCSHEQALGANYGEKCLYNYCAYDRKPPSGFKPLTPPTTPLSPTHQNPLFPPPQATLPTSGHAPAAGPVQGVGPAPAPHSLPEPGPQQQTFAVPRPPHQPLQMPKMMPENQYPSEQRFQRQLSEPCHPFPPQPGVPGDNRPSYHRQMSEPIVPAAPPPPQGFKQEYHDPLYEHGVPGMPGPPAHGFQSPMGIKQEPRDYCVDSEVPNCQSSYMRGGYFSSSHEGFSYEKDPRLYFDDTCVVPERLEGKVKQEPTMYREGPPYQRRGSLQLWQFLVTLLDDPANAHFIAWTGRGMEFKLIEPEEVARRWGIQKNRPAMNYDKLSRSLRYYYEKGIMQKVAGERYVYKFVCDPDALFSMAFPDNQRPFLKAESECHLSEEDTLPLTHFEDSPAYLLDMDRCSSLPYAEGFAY
# How it was run: as §1
# [3] = target: HSF1 (Homo sapiens, UniProt Q00613 1-529); conditions: protein: recombinant; tags: N-terminal GST; chain copies: 3; dsDNA, one strand shown
# HSF1, sequence (Q00613 whole entry): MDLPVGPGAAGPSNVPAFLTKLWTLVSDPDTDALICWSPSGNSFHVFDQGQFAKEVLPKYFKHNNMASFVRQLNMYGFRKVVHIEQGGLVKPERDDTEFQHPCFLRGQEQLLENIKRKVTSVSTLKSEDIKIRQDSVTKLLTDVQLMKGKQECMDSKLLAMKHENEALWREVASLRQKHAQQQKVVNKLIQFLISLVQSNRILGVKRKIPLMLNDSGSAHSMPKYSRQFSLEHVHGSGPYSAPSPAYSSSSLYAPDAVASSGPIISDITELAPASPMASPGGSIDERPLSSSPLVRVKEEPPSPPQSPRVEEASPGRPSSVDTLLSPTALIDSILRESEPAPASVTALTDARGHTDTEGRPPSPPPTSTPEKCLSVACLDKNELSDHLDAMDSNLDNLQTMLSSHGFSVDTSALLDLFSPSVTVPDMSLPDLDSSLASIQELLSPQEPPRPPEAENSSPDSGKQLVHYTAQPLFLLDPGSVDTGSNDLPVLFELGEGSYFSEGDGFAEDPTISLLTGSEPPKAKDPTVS
# How it was run: as §1
# [4] = target: T2, SPIC (Homo sapiens, UniProt Q8N5J4 1-248); conditions: protein: recombinant; tags: N-terminal GST; dsDNA, one strand shown
# T2 sequence: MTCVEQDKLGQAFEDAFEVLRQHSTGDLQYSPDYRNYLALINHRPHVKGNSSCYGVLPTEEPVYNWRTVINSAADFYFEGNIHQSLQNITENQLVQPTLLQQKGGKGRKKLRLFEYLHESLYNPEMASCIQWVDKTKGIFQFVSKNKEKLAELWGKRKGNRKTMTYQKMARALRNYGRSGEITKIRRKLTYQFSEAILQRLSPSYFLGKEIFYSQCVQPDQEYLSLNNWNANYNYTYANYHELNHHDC
# How it was run: as §1
# [5] = target: ELF4 (Homo sapiens, UniProt Q99607 1-663); conditions: protein: recombinant; tags: N-terminal GST; dsDNA, one strand shown
# ELF4, sequence (Q99607 whole entry): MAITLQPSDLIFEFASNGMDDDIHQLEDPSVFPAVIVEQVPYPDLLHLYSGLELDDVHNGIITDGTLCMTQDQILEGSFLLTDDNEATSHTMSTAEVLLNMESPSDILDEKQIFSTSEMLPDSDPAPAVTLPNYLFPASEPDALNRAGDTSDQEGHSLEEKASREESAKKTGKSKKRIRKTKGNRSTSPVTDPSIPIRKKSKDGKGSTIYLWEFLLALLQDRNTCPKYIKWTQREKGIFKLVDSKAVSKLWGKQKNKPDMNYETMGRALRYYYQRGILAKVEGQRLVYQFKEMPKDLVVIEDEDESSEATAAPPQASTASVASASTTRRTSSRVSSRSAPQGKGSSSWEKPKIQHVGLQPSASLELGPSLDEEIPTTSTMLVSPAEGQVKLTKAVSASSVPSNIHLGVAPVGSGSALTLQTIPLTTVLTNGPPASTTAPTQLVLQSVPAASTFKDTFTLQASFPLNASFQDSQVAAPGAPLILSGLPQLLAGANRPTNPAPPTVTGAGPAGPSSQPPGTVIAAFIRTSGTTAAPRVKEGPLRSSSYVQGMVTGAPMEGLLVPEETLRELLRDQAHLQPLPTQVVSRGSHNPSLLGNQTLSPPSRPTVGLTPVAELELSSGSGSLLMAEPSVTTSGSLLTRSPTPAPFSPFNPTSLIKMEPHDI
# How it was run: as §1
# [6] = target: T3, ELK4 (Homo sapiens, UniProt P28324-2 1-405); conditions: protein: recombinant; tags: N-terminal GST; dsDNA, one strand shown
# T3 sequence: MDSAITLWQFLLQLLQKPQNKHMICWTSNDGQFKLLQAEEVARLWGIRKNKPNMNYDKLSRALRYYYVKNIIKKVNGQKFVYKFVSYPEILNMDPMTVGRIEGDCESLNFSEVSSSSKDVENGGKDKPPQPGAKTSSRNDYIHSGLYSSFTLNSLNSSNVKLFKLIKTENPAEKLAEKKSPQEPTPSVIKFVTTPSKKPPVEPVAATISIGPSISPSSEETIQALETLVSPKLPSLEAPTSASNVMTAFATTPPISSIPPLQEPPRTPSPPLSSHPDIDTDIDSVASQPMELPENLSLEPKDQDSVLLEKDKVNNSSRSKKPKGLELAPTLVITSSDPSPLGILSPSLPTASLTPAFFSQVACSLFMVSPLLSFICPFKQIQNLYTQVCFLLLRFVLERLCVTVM
# How it was run: as §1
# [7] = target: T4, ETV2 (Homo sapiens, UniProt O00321 1-342); conditions: protein: recombinant; tags: N-terminal GST; dsDNA, one strand shown
# T4 sequence: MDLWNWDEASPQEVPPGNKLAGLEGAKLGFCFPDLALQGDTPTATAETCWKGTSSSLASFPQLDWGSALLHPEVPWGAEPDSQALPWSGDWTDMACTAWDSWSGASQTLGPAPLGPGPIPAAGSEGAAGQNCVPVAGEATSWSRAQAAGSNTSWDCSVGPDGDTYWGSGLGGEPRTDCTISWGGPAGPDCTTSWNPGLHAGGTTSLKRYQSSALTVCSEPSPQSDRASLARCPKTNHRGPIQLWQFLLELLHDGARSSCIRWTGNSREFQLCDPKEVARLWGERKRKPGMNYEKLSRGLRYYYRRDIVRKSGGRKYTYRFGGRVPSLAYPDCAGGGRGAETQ
# How it was run: as §1
# [8] = target: T5, ELF3 (Homo sapiens, UniProt P78545 1-371); conditions: protein: recombinant; tags: N-terminal GST; dsDNA, one strand shown
# T5 sequence: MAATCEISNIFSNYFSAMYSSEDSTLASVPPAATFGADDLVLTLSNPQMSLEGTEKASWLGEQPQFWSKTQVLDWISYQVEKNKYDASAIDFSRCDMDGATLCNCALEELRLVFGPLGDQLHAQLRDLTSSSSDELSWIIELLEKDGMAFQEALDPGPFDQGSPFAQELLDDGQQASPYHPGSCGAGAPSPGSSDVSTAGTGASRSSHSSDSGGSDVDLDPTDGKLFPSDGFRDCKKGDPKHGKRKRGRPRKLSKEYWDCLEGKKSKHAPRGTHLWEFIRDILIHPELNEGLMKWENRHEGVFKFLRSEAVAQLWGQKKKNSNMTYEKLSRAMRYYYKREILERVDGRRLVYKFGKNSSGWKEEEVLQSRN
# How it was run: as §1
# [9] = target: CRX (Homo sapiens, UniProt O43186 1-299); conditions: protein: recombinant; tags: N-terminal GST; dsDNA, one strand shown
# CRX, sequence (O43186 whole entry): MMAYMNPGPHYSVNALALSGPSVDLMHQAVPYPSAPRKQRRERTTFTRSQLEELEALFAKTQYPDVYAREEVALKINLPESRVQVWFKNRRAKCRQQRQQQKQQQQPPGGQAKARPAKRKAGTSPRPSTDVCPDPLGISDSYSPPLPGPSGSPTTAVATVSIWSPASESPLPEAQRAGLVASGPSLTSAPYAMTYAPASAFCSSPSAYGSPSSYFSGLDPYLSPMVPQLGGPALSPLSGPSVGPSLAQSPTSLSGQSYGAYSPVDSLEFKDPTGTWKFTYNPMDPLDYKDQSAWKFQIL
# How it was run: as §1
# [10] = target: ETV1 (Homo sapiens, UniProt P50549 1-477); conditions: protein: recombinant; tags: N-terminal GST; dsDNA, one strand shown
# ETV1, sequence (P50549 whole entry): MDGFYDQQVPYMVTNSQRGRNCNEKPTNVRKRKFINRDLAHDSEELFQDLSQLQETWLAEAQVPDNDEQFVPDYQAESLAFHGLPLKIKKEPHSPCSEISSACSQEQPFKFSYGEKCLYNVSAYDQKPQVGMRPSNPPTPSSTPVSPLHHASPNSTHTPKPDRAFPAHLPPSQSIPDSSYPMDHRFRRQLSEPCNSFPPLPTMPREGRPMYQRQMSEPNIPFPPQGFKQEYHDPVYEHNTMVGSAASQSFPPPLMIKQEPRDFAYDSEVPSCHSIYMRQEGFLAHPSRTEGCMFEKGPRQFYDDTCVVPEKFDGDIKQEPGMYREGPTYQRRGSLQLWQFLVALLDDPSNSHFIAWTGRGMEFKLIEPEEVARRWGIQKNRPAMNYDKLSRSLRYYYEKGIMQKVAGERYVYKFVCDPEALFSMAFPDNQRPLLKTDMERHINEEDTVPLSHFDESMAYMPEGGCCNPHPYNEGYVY
# How it was run: as §1
# [11] = target: T6, ERF (Homo sapiens, UniProt P50548 1-548); conditions: protein: recombinant; tags: N-terminal GST; dsDNA, one strand shown
# T6 sequence: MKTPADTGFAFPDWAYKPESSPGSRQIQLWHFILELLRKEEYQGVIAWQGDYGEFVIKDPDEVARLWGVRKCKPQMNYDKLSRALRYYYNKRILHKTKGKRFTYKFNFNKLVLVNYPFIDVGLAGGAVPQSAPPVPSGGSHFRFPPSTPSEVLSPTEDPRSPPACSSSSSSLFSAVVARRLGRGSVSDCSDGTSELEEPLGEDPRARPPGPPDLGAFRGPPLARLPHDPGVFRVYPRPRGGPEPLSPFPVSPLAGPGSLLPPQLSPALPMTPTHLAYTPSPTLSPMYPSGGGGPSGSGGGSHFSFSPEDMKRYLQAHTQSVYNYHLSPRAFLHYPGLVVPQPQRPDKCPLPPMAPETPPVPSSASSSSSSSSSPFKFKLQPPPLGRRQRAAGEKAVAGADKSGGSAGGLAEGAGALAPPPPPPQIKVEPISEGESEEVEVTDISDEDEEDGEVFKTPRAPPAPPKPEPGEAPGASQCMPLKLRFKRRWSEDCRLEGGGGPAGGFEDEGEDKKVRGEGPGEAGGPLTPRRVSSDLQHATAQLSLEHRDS
# How it was run: as §1
# [12] = target: T7, ETV3L (Homo sapiens, UniProt Q6ZN32 1-361); conditions: protein: recombinant; tags: N-terminal GST; dsDNA, one strand shown
# T7 sequence: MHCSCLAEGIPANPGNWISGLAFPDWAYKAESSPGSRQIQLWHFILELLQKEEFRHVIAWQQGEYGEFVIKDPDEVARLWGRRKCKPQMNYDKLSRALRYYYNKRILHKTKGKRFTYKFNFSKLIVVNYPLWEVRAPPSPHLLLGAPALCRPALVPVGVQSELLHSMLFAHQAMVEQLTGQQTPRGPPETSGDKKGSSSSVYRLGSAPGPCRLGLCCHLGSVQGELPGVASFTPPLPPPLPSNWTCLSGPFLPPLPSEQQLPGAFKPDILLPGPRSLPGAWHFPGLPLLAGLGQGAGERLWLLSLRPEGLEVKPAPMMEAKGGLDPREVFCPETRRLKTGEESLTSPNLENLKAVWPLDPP
# How it was run: as §1
# [13] = target: T8, ETS2 (Homo sapiens, UniProt P15036 1-469); conditions: protein: recombinant; tags: N-terminal GST; dsDNA, one strand shown
# T8 sequence: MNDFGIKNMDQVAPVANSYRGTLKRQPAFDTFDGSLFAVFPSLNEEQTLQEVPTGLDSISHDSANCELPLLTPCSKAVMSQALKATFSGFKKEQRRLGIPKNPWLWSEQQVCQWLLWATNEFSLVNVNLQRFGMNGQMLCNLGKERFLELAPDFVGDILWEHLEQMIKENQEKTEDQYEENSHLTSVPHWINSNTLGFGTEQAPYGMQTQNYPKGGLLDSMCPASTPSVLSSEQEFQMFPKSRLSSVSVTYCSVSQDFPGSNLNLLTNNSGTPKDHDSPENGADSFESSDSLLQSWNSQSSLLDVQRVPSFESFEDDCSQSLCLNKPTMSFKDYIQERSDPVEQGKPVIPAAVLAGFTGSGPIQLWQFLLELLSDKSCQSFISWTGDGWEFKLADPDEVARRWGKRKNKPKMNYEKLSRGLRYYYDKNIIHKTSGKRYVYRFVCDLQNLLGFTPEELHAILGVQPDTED
# How it was run: as §1
# [14] = target: T9, SPDEF (Homo sapiens, UniProt O95238 1-335); conditions: protein: recombinant; tags: N-terminal GST; dsDNA, one strand shown
# T9 sequence: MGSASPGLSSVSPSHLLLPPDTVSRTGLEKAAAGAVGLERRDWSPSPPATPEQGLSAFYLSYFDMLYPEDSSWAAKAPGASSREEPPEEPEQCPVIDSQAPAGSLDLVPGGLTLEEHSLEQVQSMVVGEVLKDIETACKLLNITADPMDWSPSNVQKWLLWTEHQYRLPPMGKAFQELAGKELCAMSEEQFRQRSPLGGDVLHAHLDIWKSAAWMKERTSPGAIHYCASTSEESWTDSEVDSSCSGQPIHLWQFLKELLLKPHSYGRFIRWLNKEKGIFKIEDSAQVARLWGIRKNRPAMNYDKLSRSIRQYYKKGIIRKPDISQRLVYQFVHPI
# How it was run: as §1
# [15] = target: T10, ETV7 (Homo sapiens, UniProt Q9Y603 1-341); conditions: protein: recombinant; tags: N-terminal GST; dsDNA, one strand shown
# T10 sequence: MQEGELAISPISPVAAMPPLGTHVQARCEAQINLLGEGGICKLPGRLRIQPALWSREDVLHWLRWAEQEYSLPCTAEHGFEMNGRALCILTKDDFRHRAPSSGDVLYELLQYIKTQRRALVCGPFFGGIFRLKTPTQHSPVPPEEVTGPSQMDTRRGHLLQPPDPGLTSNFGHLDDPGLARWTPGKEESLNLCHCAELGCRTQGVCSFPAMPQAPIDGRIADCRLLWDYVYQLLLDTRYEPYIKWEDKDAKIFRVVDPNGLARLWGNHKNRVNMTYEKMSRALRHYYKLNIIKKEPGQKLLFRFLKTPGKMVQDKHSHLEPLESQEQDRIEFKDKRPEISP
# How it was run: as §1
# [16] = target: T11, ELF5 (Homo sapiens, UniProt Q9UKW6-2 1-255); conditions: protein: recombinant; tags: N-terminal GST; dsDNA, one strand shown
# T11 sequence: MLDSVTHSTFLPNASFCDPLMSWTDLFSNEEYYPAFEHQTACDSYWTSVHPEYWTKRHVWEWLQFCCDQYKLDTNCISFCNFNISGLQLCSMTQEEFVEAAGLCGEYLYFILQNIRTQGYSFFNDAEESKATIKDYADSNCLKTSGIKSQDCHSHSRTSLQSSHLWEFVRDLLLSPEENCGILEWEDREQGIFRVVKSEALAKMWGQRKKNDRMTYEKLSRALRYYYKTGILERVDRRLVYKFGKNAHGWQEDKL
# How it was run: as §1
# [17] = target: T12, ETV3 (Homo sapiens, UniProt P41162-2 1-143); conditions: protein: recombinant; tags: N-terminal GST; dsDNA, one strand shown
# T12 sequence: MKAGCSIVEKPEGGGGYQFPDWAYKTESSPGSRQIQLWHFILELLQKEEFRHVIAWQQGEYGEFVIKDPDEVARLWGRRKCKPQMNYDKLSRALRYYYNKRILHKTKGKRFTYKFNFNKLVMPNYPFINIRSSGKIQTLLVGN
# How it was run: as §1
# [18] = target: ETV6 (Homo sapiens, UniProt P41212 1-452); conditions: protein: recombinant; tags: N-terminal GST; dsDNA, one strand shown
# ETV6, sequence (P41212 whole entry): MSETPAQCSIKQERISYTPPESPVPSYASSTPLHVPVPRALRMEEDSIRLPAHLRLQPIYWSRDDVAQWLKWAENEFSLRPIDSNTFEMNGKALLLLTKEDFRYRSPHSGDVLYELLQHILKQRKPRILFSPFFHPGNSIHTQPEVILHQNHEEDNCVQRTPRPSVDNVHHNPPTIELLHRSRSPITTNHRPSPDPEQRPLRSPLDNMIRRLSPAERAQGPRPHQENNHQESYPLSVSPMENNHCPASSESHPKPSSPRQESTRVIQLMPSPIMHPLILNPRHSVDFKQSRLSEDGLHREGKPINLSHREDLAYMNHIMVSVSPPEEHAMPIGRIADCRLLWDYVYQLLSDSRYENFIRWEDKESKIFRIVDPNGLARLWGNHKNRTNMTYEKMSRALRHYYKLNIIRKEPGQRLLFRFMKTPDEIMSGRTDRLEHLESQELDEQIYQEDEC
# How it was run: as §1
sequence,measurement,setting,value
TTATCG,binding signal,[1],"1.21 fold enrichment (6-mer frequency, TF over GST control)"
same,binding signal,[2],"1.25 fold enrichment (6-mer frequency, TF over GST control)"
same,binding signal,[3],"1.99 fold enrichment (6-mer frequency, TF over GST control)"
same,binding signal,[4],"1.33 fold enrichment (6-mer frequency, TF over GST control)"
same,binding signal,[5],"1.27 fold enrichment (6-mer frequency, TF over GST control)"
same,binding signal,[6],"1.37 fold enrichment (6-mer frequency, TF over GST control)"
same,binding signal,[7],"1.18 fold enrichment (6-mer frequency, TF over GST control)"
same,binding signal,[8],"1.22 fold enrichment (6-mer frequency, TF over GST control)"
same,binding signal,[9],"2.79 fold enrichment (6-mer frequency, TF over GST control)"
same,binding signal,[10],"1.2 fold enrichment (6-mer frequency, TF over GST control)"
same,binding signal,[11],"1.2 fold enrichment (6-mer frequency, TF over GST control)"
same,binding signal,[12],"1.32 fold enrichment (6-mer frequency, TF over GST control)"
same,binding signal,[13],"1.2 fold enrichment (6-mer frequency, TF over GST control)"
same,binding signal,[14],"1.16 fold enrichment (6-mer frequency, TF over GST control)"
same,binding signal,[15],"1.02 fold enrichment (6-mer frequency, TF over GST control)"
same,binding signal,[16],"1.25 fold enrichment (6-mer frequency, TF over GST control)"
same,binding signal,[17],"1.22 fold enrichment (6-mer frequency, TF over GST control)"
same,binding signal,[18],"1.27 fold enrichment (6-mer frequency, TF over GST control)"
